PubChem BioAssay (Tox21)
Records with an inconclusive call do not appear. The source made the active and inactive calls. Unless noted, the call rests on the fitted dose curve; in most records, active means well fitted curve in the direction sought with a large enough effect in the repeat runs; inconclusive means weak or mixed curves; inactive means no such curve, though single readings can be large; an effect the other way counts as inactive or inconclusive.

Legend:
[1] = molecular target: Progesterone receptor (Homo sapiens) (UniProt P06401); assay: qHTS assay to identify small molecule agonists of the progesterone receptor (PR) signaling pathway (AID 1346784; calls by dose curve; further: nearly all actives have a fitted effect of over 30% in size)
Sequence of Progesterone receptor (Homo sapiens) (P06401 whole entry, looked up): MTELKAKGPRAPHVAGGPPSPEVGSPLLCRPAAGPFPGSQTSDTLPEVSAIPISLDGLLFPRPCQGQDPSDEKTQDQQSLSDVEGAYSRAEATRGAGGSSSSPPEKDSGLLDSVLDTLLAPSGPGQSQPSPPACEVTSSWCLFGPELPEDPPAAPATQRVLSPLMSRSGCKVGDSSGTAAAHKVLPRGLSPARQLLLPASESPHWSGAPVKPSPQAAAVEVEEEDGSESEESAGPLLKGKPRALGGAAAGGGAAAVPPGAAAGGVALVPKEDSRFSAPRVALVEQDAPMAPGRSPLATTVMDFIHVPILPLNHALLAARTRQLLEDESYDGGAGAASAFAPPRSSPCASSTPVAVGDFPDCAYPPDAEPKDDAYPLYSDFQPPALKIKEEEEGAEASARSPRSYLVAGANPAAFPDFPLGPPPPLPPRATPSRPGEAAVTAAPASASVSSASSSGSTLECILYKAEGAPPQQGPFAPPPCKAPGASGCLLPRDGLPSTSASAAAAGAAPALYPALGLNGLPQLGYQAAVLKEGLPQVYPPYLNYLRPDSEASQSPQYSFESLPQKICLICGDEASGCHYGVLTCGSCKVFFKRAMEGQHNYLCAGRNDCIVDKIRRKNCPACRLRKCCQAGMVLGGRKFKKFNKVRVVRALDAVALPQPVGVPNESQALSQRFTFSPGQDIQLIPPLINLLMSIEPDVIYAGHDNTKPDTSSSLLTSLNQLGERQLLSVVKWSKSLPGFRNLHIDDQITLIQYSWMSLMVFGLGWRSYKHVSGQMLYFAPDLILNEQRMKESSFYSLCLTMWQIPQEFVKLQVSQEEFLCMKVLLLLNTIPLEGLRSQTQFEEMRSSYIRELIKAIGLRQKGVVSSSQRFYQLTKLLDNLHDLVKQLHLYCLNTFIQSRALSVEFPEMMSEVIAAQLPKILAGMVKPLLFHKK
Summary of the method: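 Agonist qHTS: compounds pinned onto 3,000 PR-UAS-bla HEK 293T cells per well in charcoal-stripped serum medium, 16hr at 37C, then beta-lactamase activity measured by LiveBLAzer FRET fluorescence after 2 hours at room temperature.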

[2] = molecular target: Progesterone receptor (Homo sapiens) (UniProt P06401); assay: qHTS assay to identify small molecule antagonists of the progesterone receptor (PR) signaling pathway (AID 1346795; active means well fitted inhibition curve with a large enough effect in the signal ratio in the repeat runs, not every such curve was filed as active; the % refers to the signal ratio)
Summary of the method: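 Antagonist mode with agonist R5020 at 1 nM final and 16 hr incubation at 37C. Reporter was beta-lactamase driven by UAS in HEK293T (PR-UAS-bla), 2% charcoal-stripped serum; signal from LiveBLAzer FRET substrate, 2 hr at room temperature.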

[3] = qHTS assay to identify small molecule antagonists of the progesterone receptor (PR) signaling pathway - cell viability counter screen (AID 1346798); further: series mostly up to about 92 µM; nearly all actives have a fitted effect of over 50% in size
Summary of the method: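 Cytotoxicity read as CellTiter-Glo luminescence (30 min, room temperature) in the same wells as the beta-lactamase readout. HEK293T PR-UAS-bla cells in charcoal-stripped 2% FBS received compound and R5020, then 16 h at 37C, 5% CO2.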

[4] = qHTS assay to identify small molecule agonists of the progesterone receptor (PR) signaling pathway - cell viability counter screen (AID 1346799; calls by dose curve; further: nearly all actives have a fitted effect of over 45% in size)
Summary of the method: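 Cytotoxicity measured by CellTiter-Glo luminescence (30 min, RT) in the same wells as the PR beta-lactamase agonist read. Those HEK293T cells had 16 h compound treatment at 37 C in 2% charcoal-stripped FBS medium.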

[5] = qHTS assay to identify small molecule antagonists of the TGF-beta/Smad signaling pathway - cell viability counter screen (AID 1346824); further: nearly all actives have a fitted effect of over 50% in size
Summary of the method: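 SBE-bla HEK 293T cells, incubated overnight, then compound plus 0.25 ng/mL TGF-beta1 (stock added) for 5 hr at 37 C. Viability was read in the same wells by CellTiter-Glo luminescence after 30 min at room temperature.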

[6] = qHTS assay to identify small molecule agonists of the TGF-beta/Smad signaling pathway - cell viability counter screen (AID 1346829); further: top concentration of the series differs between compounds; nearly all actives have a fitted effect of over 45% in size
Summary of the method: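 Compound-treated SBE-bla HEK 293T cells (5 hr, 37 C) were assessed for viability with CellTiter-Glo in parallel with the reporter read.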

[7] = qHTS assay to identify small molecule agonists of the TGF-beta/Smad signaling pathway (AID 1346859; active means well fitted activation curve with a large enough effect in the signal ratio in the repeat runs, not every such curve was filed as active; the % refers to the signal ratio; further: series mostly up to about 77 µM)
Summary of the method: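 Fluorescence (ex 405 nm; em 460 and 530 nm) was read 2 h after LiveBLAzer FRET substrate at RT. The preceding compound treatment of overnight-plated SBE-bla HEK293T cells lasted 5 h at 37 C.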

[8] = molecular target: Thyrotropin-releasing hormone receptor (Homo sapiens) (UniProt P34981); assay: qHTS assay to identify small molecule antagonists of the thyrotropin-releasing hormone receptor (TRHR) signaling pathway (AID 1346877; active means well fitted inhibition curve with a large enough effect in the repeat runs, not every such curve was filed as active; further: series mostly up to about 51 µM)
Sequence of Thyrotropin-releasing hormone receptor (Homo sapiens) (P34981 whole entry, looked up): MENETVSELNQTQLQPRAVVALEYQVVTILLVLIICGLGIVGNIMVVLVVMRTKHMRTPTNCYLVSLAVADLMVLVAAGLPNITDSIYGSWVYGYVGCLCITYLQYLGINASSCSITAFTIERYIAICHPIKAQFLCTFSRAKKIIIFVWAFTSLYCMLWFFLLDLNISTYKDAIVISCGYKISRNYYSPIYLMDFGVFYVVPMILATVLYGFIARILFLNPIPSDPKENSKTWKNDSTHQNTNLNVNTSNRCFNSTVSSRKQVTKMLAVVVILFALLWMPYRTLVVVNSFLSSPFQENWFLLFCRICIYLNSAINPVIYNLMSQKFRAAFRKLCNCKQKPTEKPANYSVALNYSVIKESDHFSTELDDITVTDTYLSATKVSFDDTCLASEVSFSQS
Summary of the method: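 Following an 18 h incubation at 37 °C and a 2 h calcium dye load, TRHR-HEK293 cells were exposed to compound (5 min, room temperature) and challenged with TRH, 1 nM final.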

[9] = molecular target: Thyrotropin-releasing hormone receptor (Homo sapiens) (UniProt P34981); assay: qHTS assay to identify small molecule agonists of the thyrotropin-releasing hormone receptor (TRHR) signaling pathway (AID 1346891; calls by dose curve; further: series mostly up to about 58 µM)
Summary of the method: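 Agonist-mode intracellular calcium readout: kinetic fluorescence over 3 min at 1 s intervals after compound addition to TRHR-HEK293 cells (18 h seeded, 2 h dye-loaded at 37 C). Fifteen concentrations, triplicates.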

[10] = Human pregnane X receptor (PXR) small molecule agonists, qHTS cell viability counter screen (AID 1346977); further: nearly all actives have a fitted effect of over 50% in size; further: potency means the concentration at half of the fitted maximal effect
Summary of the method: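 Same-well viability read: CellTiter-Fluor added after 23 hr compound exposure, fluorescence measured 1 hr later. Cells were PXR-Luc HepG2 seeded at 2,000/well in 5% charcoal-stripped FBS medium, rested 5 hr before dosing at 37 C.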

[11] = Caspase-3/7 induction in HepG2 cells by small molecules, qHTS assay (AID 1346978); further: nearly all actives have a fitted effect of over 15% in size
Summary of the method: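 Wild-type HepG2 cells, 2,000/well, settled 5 hr at 37 C and 5% CO2, then compound-treated for 17 hr; caspase-3/7 activity read by luminescent Caspase-Glo 3/7 after 30 min at room temperature.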

[12] = Caspase-3/7 induction in CHO-K1 cells by small molecules, qHTS cell viability counter screen (AID 1346979); further: nearly all actives have a fitted effect of over 35% in size; further: potency means the concentration at half of the fitted maximal effect
Summary of the method: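 Cytotoxicity counter screen: CellTiter-Fluor added to compound-treated wild-type CHO-K1 cells at 16 h (37C, 5% CO2), fluorescence measured 1 h later; same wells as caspase-3/7 measurement.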

[13] = Caspase-3/7 induction in CHO-K1 cells by small molecules, qHTS assay (AID 1346980); further: nearly all actives have a fitted effect of over 15% in size
Summary of the method: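 Wild-type CHO-K1 cells exposed to compounds for 17hr at 37 C, 5% CO2. Caspase-3/7 activity then measured by Caspase-Glo 3/7 luminescence after 30min at room temperature.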

[14] = Caspase-3/7 induction in HepG2 cells by small molecules, qHTS cell viability counter screen (AID 1346981); further: nearly all actives have a fitted effect of over 30% in size; further: potency means the concentration at half of the fitted maximal effect; on activity change, negative = cytotoxicity: series mostly up to about 92 µM
Summary of the method: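 Viability determined by CellTiter-Fluor fluorescence in HepG2 wells also used for the luminescent Caspase-Glo 3/7 read. Compounds were present for 16 hr at 37 C, 5% CO2 before reagent addition.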

[15] = molecular target: Cytochrome P450 2D6 (Homo sapiens) (UniProt P10635); assay: Cytochrome P450 Family 2 Subfamily D Member 6 (CYP2D6) small molecule antagonists: luciferase reporter qHTS assay (AID 1671196); further: nearly all actives have a fitted effect of over 50% in size; further: potency means the concentration at half of the fitted maximal effect; on activity change, negative = inhibition: series mostly up to about 120 µM
Sequence of Cytochrome P450 2D6 (Homo sapiens) (P10635 whole entry, looked up): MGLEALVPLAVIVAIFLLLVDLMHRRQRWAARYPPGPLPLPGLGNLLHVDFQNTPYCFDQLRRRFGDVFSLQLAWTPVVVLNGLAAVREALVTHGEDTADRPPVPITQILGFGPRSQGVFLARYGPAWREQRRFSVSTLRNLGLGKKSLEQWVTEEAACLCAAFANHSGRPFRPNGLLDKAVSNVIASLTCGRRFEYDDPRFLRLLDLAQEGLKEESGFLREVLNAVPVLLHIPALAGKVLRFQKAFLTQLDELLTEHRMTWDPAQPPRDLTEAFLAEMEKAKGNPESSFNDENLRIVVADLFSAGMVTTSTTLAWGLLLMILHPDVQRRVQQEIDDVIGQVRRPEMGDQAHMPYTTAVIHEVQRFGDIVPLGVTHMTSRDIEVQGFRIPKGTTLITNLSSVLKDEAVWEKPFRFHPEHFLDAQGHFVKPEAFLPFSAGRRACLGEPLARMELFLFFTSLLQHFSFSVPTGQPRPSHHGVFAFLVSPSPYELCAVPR
Summary of the method: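 Each well received CYP2D6 with its proluciferin substrate and chemical, sat 10 min, then got NADPH regeneration solution for 1 h at room temperature. Luminescence in RLU served as the activity measure.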

[16] = molecular target: Cytochrome P450 2C19 (Homo sapiens) (UniProt P33261); assay: Cytochrome P450 Family 2 Subfamily C Member 19 (CYP2C19) small molecule antagonists: luciferase reporter qHTS assay (AID 1671197); further: nearly all actives have a fitted effect of over 65% in size; further: potency means the concentration at half of the fitted maximal effect; on activity change, negative = inhibition: series mostly up to about 120 µM
Sequence of Cytochrome P450 2C19 (Homo sapiens) (P33261 whole entry, looked up): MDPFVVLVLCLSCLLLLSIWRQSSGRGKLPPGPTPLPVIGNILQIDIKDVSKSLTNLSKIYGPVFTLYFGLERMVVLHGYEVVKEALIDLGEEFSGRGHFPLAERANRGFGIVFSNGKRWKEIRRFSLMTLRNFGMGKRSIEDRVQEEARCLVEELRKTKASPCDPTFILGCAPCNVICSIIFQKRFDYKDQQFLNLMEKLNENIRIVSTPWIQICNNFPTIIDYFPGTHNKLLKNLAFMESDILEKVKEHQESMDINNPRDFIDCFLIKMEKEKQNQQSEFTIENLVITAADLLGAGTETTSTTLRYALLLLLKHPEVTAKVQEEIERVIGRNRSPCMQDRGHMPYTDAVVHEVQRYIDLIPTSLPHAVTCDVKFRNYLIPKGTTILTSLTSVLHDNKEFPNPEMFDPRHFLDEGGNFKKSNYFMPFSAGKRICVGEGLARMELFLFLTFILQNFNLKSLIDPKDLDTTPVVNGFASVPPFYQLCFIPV
Summary of the method: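 P450-Glo CYP2C19 screening system; proluciferin substrate; DMSO compound stocks; 10 min RT preincubation; NADPH regeneration, 1 h at 37C; luciferin detection reagent, 20 min RT; luminescence as RLU.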

[17] = molecular target: Nuclear receptor subfamily 1 group I member 2 (Homo sapiens) (UniProt O75469); assay: Human pregnane X receptor (PXR) small molecule agonists, qHTS assay (AID 1346982); further: nearly all actives have a fitted effect of over 35% in size
Sequence of Nuclear receptor subfamily 1 group I member 2 (Homo sapiens) (O75469 whole entry, looked up): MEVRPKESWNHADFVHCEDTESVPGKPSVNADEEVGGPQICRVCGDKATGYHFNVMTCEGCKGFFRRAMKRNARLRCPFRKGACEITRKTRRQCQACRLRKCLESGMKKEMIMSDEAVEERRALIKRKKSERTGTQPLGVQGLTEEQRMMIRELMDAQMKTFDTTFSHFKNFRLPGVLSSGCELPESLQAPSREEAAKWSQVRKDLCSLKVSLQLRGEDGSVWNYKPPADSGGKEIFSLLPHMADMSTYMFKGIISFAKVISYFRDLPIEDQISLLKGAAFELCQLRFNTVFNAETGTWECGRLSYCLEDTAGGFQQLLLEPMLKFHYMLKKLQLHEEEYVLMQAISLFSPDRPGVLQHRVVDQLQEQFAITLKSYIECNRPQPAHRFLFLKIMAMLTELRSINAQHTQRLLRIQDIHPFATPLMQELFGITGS
Summary of the method: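 Compound-induced hPXR transactivation of a CYP3A4 luciferase reporter was scored in HepG2 PXR-Luc cells over 24 hr at 37 C, 5% CO2, by luminescence.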

[18] = molecular target: Nuclear receptor subfamily 1 group I member 2 (Rattus norvegicus) (UniProt Q9R1A7); assay: Rat pregnane X receptor (rPXR) activation by small molecules, qHTS assay (AID 1346983); details: rPXR luciferase reporter cells, One-Glo luminescence, 24 h; max activation: hits give high values; further: nearly all actives have a fitted effect of over 20% in size
Sequence of Nuclear receptor subfamily 1 group I member 2 (Rattus norvegicus) (Q9R1A7 whole entry, looked up): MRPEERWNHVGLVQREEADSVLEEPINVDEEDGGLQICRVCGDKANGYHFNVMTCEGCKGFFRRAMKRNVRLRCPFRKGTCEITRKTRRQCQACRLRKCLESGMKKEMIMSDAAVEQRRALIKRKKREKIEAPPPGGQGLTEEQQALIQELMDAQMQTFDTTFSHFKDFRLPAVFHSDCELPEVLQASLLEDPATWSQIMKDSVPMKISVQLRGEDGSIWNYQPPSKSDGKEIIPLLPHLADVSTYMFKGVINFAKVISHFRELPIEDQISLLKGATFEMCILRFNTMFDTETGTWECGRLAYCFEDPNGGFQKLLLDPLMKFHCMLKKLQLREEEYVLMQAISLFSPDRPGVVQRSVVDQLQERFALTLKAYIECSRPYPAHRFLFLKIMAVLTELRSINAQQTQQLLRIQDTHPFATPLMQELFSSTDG
Summary of the method: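 Cell-based rPXR activation assay: rPXR cells, 2,000 per well, rested 5hr at 37 C, then exposed to compounds in DMSO for 24 hr at 37 C. Luciferase activity read by One-Glo luminescence after 30 min at room temperature.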

[19] = molecular target: Nuclear receptor subfamily 1 group I member 2 (Homo sapiens) (UniProt O75469); assay: CYP3A4 induction through human pregnane X receptor (PXR) by small molecules, qHTS assay (AID 1346984); further: nearly all actives have a fitted effect of over 40% in size
Summary of the method: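 Readings come from a luciferase reporter: DPX-2 cells, which are HepG2 cotransfected with PXR and a CYP3A4-promoter construct, were exposed to test compounds for 24 h at 37C before One-Glo detection.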

[20] = molecular target: Nuclear receptor subfamily 1 group I member 2 (Homo sapiens) (UniProt O75469); assay: Human pregnane X receptor (PXR) activation by small molecules, qHTS assay (AID 1346985); further: nearly all actives have a fitted effect of over 40% in size
Summary of the method: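 DPX-2 cells (HepG2 co-transfected with a PXR response element and a CYP3A4-promoter luciferase construct) were seeded at 2,000 per well, rested 5 hr at 37C, then exposed to DMSO-dissolved compounds for 24 hr. Activation was read as luciferase luminescence.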
On the % scale 0 is the no-effect control and ±100 the full control effect.

CCOC(=O)C(F)(F)F
active: Potency [15] 35.6 µM
inactive: Potency [1] | Potency [2] | Potency [3] | Potency [4] | Potency [5] | outcome [6] | Potency [7] | outcome [8] | Potency [9] | Potency [10] | Potency [11] | Potency [12] | Potency [13] | Potency [14] | Potency [16]

Nc1cccc(S(=O)(=O)c2cccc(N)c2)c1
inactive: Potency [1] | Potency [2] | Potency [3] | Potency [4] | Potency [5] | outcome [6] | Potency [7] | outcome [8] | Potency [9] | Potency [10] | Potency [11] | Potency [12] | Potency [13] | Potency [14] | Potency [17] | Potency [15]
active: Potency [16] 35.6 µM

COc1ccc2cccc(CCNC(C)=O)c2c1
inactive: Potency [1] | Potency [2] | Potency [3] | Potency [4] | Potency [5] | outcome [6] | Potency [7] | outcome [8] | Potency [9] | Potency [10] | Potency [11] | Potency [12] | Potency [13] | Potency [14] | Potency [17] | Potency [15]
active: Potency [16] 34.7 µM

Cc1[nH]c(C)c(Cl)c(=O)c1Cl
inactive: activation [1] 2.04% [at 19 µM] | activity change, negative = inhibition [2] 4.44% [at 18.9 µM] | activity change, negative = cytotoxicity [3] 10.6% [at 18.9 µM] | activity change, negative = cytotoxicity [4] 5.96% [at 19 µM] | viability change, negative = cytotoxic [5] 5.33% [at 15.8 µM] | activity change, negative = cytotoxicity [6] 5.04% [at 15.8 µM] | activation [7] 0.225% [at 15.8 µM] | activity, negative = inhibition [8] 2.83% [at 10.5 µM] | activation [9] -1.18% [at 11.8 µM] | activity change, negative = cytotoxicity [10] 6.66% [at 19 µM] | caspase activation [11] 0.0051% [at 19 µM] | activity change, negative = cytotoxicity [12] 1.93% [at 19 µM] | caspase-3/7 activation [13] -0.964% [at 19 µM] | activity change, negative = cytotoxicity [14] -0.581% [at 19 µM] | max activation [18] -3.17% | Potency [19] | Potency [20] | activity change, negative = inhibition [15] -9.89% [at 23.6 µM] | Potency [16]

CN(C)CCN(Cc1ccsc1)c1ccccn1
inactive: Potency [1] | Potency [2] | Potency [3] | Potency [4] | Potency [5] | outcome [6] | Potency [7] | outcome [8] | Potency [9] | Potency [10] | Potency [11] | Potency [12] | Potency [13] | Potency [14] | Potency [17] | Potency [16]
active: Potency [15] 3.89 µM

CCOc1ccc(N=Nc2ccc(/C=C/c3ccc(N=Nc4ccc(OCC)cc4)cc3S(=O)(=O)O)c(S(=O)(=O)O)c2)cc1
inactive: Potency [1] | Potency [2] | Potency [3] | Potency [4] | Potency [5] | outcome [6] | Potency [7] | outcome [8] | Potency [9] | Potency [11] | Potency [13] | Potency [17] | Potency [15] | Potency [16]
active: Potency [10] 47.8 µM | Potency [12] 38 µM | Potency [14] 42.6 µM

CCCCCCCCO[C@@H]1O[C@H](CO)[C@@H](O)[C@H](O)[C@H]1O
inactive: Potency [1] | Potency [2] | Potency [3] | Potency [4] | Potency [5] | outcome [6] | Potency [7] | outcome [8] | Potency [9] | Potency [10] | Potency [11] | Potency [12] | Potency [13] | Potency [14] | Potency [17] | Potency [15]
